Hit rate of the full screen: of about 68,000 compounds, about 2,700 (4%) showed an effect of 50% or more. Shown is part of a subset that was picked to be rich in strong results.
system: Plasmodium berghei; assay: Screen against P. berghei liver stage (PbLuc), transformed with Luciferase, at 2uM; type: functional, HepG2; conditions: tested at 2 uM

Q: With `CCN(C)C[C@@H]1CN(S(=O)(=O)c2cccc(C#N)c2)C[C@@H]1CO` as the compound, how does the INHIBITION read?
A: 14.82%

Q: `Cc1cc(-c2cnc(C3CC3)nc2CN(C)C(=O)c2ccccn2)on1` was tested. Which INHIBITION did it give?
A: 34.06%

Q: For `O=c1oc(-c2cccs2)nn1CC(O)c1ccccc1` (stereo not given), which INHIBITION is on record?
A: 60.95%

Q: For `COCCCN(C)Cc1nc2c(cnn2C)c(=O)[nH]1`, which INHIBITION is on record?
A: -135.87%

Q: For `c1cnn(Cc2ccc(CN3CCC4(CCCNC4)C3)cc2)c1` (stereo not given), which INHIBITION is on record?
A: 0.49%

Q: Which INHIBITION does the source give for `CCc1ocnc1C(=O)N1CCCC1c1noc(C2CC2)n1` (stereo not given) here?
A: 43.85%

Q: How did the INHIBITION turn out when `CC(C)n1ccnc1CN1CCCN(C(=O)c2cscn2)CC1` was run?
A: -28.58%

Q: Which INHIBITION does the source give for `Cn1cc(C2COC3(CCN(C(=O)c4ccsc4)CC3)C2)cn1` (stereo not given) here?
A: -0.38%

Q: For `CCS(=O)(=O)N1Cc2[nH]nc(COCc3cccnc3)c2C1`, which INHIBITION is on record?
A: -2.81%

Q: Which INHIBITION does the source give for `O=C(c1ccco1)N1C[C@@H]2OCCN(c3ncccn3)[C@@H]2C1` here?
A: 41.73%

Q: Which INHIBITION does the source give for `CC(C#N)CNS(=O)(=O)c1ccc(Br)c(F)c1` (stereo not given) here?
A: 64.21%

Q: How did the INHIBITION turn out when `CCc1cc(NC(=O)C2CCCN(C(=O)c3ccncc3)C2)[nH]n1` (stereo not given) was run?
A: -7.81%

Q: Which INHIBITION does the source give for `Cc1ccc2c(n1)N(Cc1cccnc1)CCN(C1CCOCC1)C2` here?
A: -91.9%

Q: With `COCCN1CCC2(CC1)CN(C(=O)c1ccccc1)CCO2` as the compound, how does the INHIBITION read?
A: 58.4%

Q: How did the INHIBITION turn out when `Cc1ccc([C@]2(O)CC[C@H]3CN(Cc4cccc(Cl)c4Cl)C[C@H]32)nc1` was run?
A: 45.82%

Q: `Fc1cnc(N2CCCC3(CCN(Cc4cccs4)C3)C2)nc1` (stereo not given) was tested. Which INHIBITION did it give?
A: 31.25%

Q: How did the INHIBITION turn out when `COc1ccc(OC2CCN(C(=O)c3ccc(C)[nH]c3=O)CC2)cc1` was run?
A: 11.95%

Q: How did the INHIBITION turn out when `O=C(CCNC(=O)C1CCCC1)NCc1cccnc1-n1cncn1` was run?
A: -18.67%

Q: Which INHIBITION does the source give for `CCOCCNC1(c2ccc(Cl)cc2)CCOCC1` here?
A: 32.26%

Q: With `COCCN1CCC(C(=O)c2cc(F)ccc2F)CC1` as the compound, how does the INHIBITION read?
A: -11.34%

Q: With `Cc1cccc(CN2C(=O)CCC23CCN(C(=O)c2ccco2)CC3)c1` as the compound, how does the INHIBITION read?
A: 70.48%

Q: For `Cc1nn(C)c(C)c1NC(=O)Nc1cccnc1N1CCCC1`, which INHIBITION is on record?
A: 15.28%

Q: How did the INHIBITION turn out when `CC(C)C(NC(=O)c1ccc(Cl)cc1Cl)C(=O)Nc1ccn(C)n1` (stereo not given) was run?
A: 42.76%

Q: How did the INHIBITION turn out when `Cc1ccncc1NC(=O)C1CSc2ncc(C)c(=O)n2C1` (stereo not given) was run?
A: 13.95%

Q: With `CC(C)c1ncc2c(n1)CN(Cc1nc(Cc3ccccc3)no1)CC2` as the compound, how does the INHIBITION read?
A: 6.12%

Q: With `Cc1cc(C)c(S(=O)(=O)Nc2cccc3c2OCCO3)cc1C(=O)O` as the compound, how does the INHIBITION read?
A: -49.16%

Q: With `OCC1CCC2(CC1)CN(Cc1ccccc1F)Cc1ccccc1O2` (stereo not given) as the compound, how does the INHIBITION read?
A: 2.71%

Q: With `CNS(=O)(=O)Cc1cccc(CNc2ccc(C#N)cn2)c1` as the compound, how does the INHIBITION read?
A: 19.12%

Q: For `O=C1NCCN1CCNc1cc(-c2ccccc2)nc2ccnn12`, which INHIBITION is on record?
A: -8.8%

Q: With `Cc1noc(Cl)c1CCC(=O)N1CCN(Cc2ccncc2)CC1` as the compound, how does the INHIBITION read?
A: 62.13%

Q: How did the INHIBITION turn out when `NCCn1cc(C(=O)NCc2ccccc2-n2cccn2)nn1` was run?
A: 28.67%

Q: Which INHIBITION does the source give for `CNc1ccc(C)cc1C(=O)N1CCCC2(CCNC2)C1` (stereo not given) here?
A: 8.3%

Q: Which INHIBITION does the source give for `Cc1nc([C@H]2C[C@@H]3CCN(Cc4cnn(C)c4)C[C@H]3O2)sc1C` here?
A: -19.14%

Q: With `CC(c1ccco1)N(C)C(=O)NCCOc1ccc(C#N)cc1` (stereo not given) as the compound, how does the INHIBITION read?
A: -6.73%

Q: `Cc1nn(C)c(Oc2ccccc2)c1CNC1CCOc2ccccc21` (stereo not given) was tested. Which INHIBITION did it give?
A: -15.64%

Q: How did the INHIBITION turn out when `CS(=O)(=O)NCCCn1ccc2ccccc21` was run?
A: 24.23%

Q: Which INHIBITION does the source give for `CC(C)C[C@H](N)c1nnc(SCC(N)=O)o1` here?
A: 31.02%

Q: For `CN(C)C(C(=O)NCC1(C)COC1)c1cccc(F)c1` (stereo not given), which INHIBITION is on record?
A: -15.77%

Q: Which INHIBITION does the source give for `COC1CCN(S(=O)(=O)N2CCCC2c2ccco2)CC1` (stereo not given) here?
A: 36.28%

Q: With `Cc1cccc2cc(C(=O)N3CCSCC3)n(C)c12` as the compound, how does the INHIBITION read?
A: 19.04%

Q: `c1cnc(-c2nc(CN3CCn4c(nnc4C4CC4)C3)cs2)nc1` was tested. Which INHIBITION did it give?
A: 63.64%

Q: Which INHIBITION does the source give for `CC(C)(CNc1ccccc1S(=O)(=O)C(F)F)N1CCOCC1` here?
A: -64.31%

Q: Which INHIBITION does the source give for `COc1cc(N2CCC(c3nccn3Cc3ccccc3)CC2)ncn1` here?
A: -2.99%

Q: With `O=C(Cc1csc(-c2ccco2)n1)N1CCN(c2nccs2)CC1` as the compound, how does the INHIBITION read?
A: 4.89%

Q: Which INHIBITION does the source give for `COCCn1cnc2ccc(NC(=O)CCCn3cccn3)cc2c1=O` here?
A: 52.05%

Q: Which INHIBITION does the source give for `Cc1ccc(S(=O)(=O)NC(=O)C2(c3ccccc3)CCC2)c(C)c1` here?
A: 53.81%

Q: Which INHIBITION does the source give for `CCc1cc(NC2CCOCC2)n2nc(C)c(C)c2n1` here?
A: -35.61%

Q: Which INHIBITION does the source give for `COC[C@@H]1CCC[C@@]12CN(Cc1ccco1)CCO2` here?
A: 18.4%

Q: `CN(Cc1ccccn1)C1CC2(CCN(Cc3ccccn3)CC2)C1` was tested. Which INHIBITION did it give?
A: 34.48%

Q: For `CN(C)C(=O)NCc1cc2n(n1)CCCN(CC1[C@H]3CNC[C@@H]13)C2` (stereo not given in full), which INHIBITION is on record?
A: 14.46%

Q: How did the INHIBITION turn out when `COc1c(CNC2CCN(C(C)(C)C)CC2)c(C(C)C)nn1C` was run?
A: 51.19%

Q: For `Cc1ccc(OCC(=O)NC2CCN(S(C)(=O)=O)CC2)cc1`, which INHIBITION is on record?
A: 30.88%

Q: Which INHIBITION does the source give for `CCOC1COC2(CCN(Cc3ccc4c(c3)OCO4)CC2)C1` (stereo not given) here?
A: -59.24%

Q: How did the INHIBITION turn out when `O=C(c1cccc(Oc2ccccc2)c1)N1CCCC(O)(CO)CC1` (stereo not given) was run?
A: 53.66%

Q: With `O=C1N(CC2CCCC2)CCC12CCN(c1ncc(F)cn1)CC2` as the compound, how does the INHIBITION read?
A: 61.15%

Q: With `CC(C)c1nnc(NC(=O)CCC(=O)NCC2CCCO2)s1` (stereo not given) as the compound, how does the INHIBITION read?
A: 4.39%

Q: `CC(C)c1nnc(NC(=O)C2CSCN2C(=O)C2CCC2)s1` (stereo not given) was tested. Which INHIBITION did it give?
A: -52.32%

Q: `Cc1nnc(N2CCC(CN(C)C(C)C)CC2)c(C#N)c1C` was tested. Which INHIBITION did it give?
A: 2.1%

Q: With `CCCc1cnc(C)nc1N1CCC(Cc2cccc(C(N)=O)c2)C1` (stereo not given) as the compound, how does the INHIBITION read?
A: -9.75%

Q: With `N#Cc1ccccc1N1CCCN(C(=O)CCc2nccs2)CC1` as the compound, how does the INHIBITION read?
A: 63.95%

Q: With `Cc1ccccc1S(=O)(=O)NC(=O)C1(c2ccccc2)CCC1` as the compound, how does the INHIBITION read?
A: 28.54%

Q: For `Cc1ccccc1CS(=O)(=O)CC(=O)N(C)Cc1ccccc1`, which INHIBITION is on record?
A: 34.25%

Q: `CC(C)n1cc(C(=O)N2CCC(n3cc(C(C)(C)C)nn3)CC2)cn1` was tested. Which INHIBITION did it give?
A: 22.39%

Q: `Cc1noc(C)c1CCC(=O)N1CCCCC1CNS(C)(=O)=O` (stereo not given) was tested. Which INHIBITION did it give?
A: -3.46%

Q: For `COC(=O)c1ccc(C2CC(=O)Nc3c2cnn3C)cc1` (stereo not given), which INHIBITION is on record?
A: 13.95%

Q: `CN(Cc1ccc(F)cc1)C(=O)Cn1nc(-c2ccc(F)cc2)oc1=O` was tested. Which INHIBITION did it give?
A: -10.54%

Q: For `CCOCc1cc(CNC2CCCc3c2cnn3CC)ccc1OC` (stereo not given), which INHIBITION is on record?
A: 57.81%

Q: Which INHIBITION does the source give for `Cn1nccc1C(=O)N1CCC(n2cc(-c3ccsc3)nn2)CC1` here?
A: 15.68%

Q: With `CCCSc1ncc(-c2nccn2CCO)cn1` as the compound, how does the INHIBITION read?
A: 52.98%

Q: Which INHIBITION does the source give for `CCc1nc(C)sc1CNC1CCN(Cc2ccccc2)C1` (stereo not given) here?
A: 26.74%

Q: `CCn1cnnc1C1CCN(C(=O)Cc2ccc(OC)c(F)c2)CC1` was tested. Which INHIBITION did it give?
A: 77.01%

Q: With `Cc1nc(CN2CCCC(NCc3cccc4ccccc34)C2)no1` (stereo not given) as the compound, how does the INHIBITION read?
A: 29.54%

Q: How did the INHIBITION turn out when `CC(NCc1ccccc1Br)c1ccc2[nH]c(=O)[nH]c2c1` (stereo not given) was run?
A: 20.28%

Q: `CCCN(Cc1nccn1C)C(=O)C(CC)Nc1cccc(OC)c1` (stereo not given) was tested. Which INHIBITION did it give?
A: 16.82%

Q: With `Cc1cc(C(=O)N2CC[C@@H]3CN(C)S(=O)(=O)[C@@H]3CC2)no1` as the compound, how does the INHIBITION read?
A: -27.81%

Reference: ChEMBL document CHEMBL4513216, “Probing the Open Global Health Chemical Diversity Library for Multistage-Active Starting Points for Next-Generation Antimalarials” (ACS Infect Dis, 2020)
